Assay results as given in the supplement of paper PMC10849652.
Of roughly 7,900 targets only a part is listed; those with a hit were picked by preference. About 0.6% of all pairs of compound and target were hits. Unmarked numbers belong to inactive results.

Tests used:
Assay in all cases: log2 fold change, soluble protein after heating vs DMSO (PISA); higher = thermal stabilisation; K562 cells, 10 uM, 30 min; active = over 0.2 and 3.5 SD of the protein, either way, in both replicates (recomputed)
[1] = compound: C1COCCN1CCN2C3=CC=CC=C3N=C2NC(=O)C4=CC(=CC=C4)[N+](=O)[O-] [IRAK-1-4 Inhibitor I]
In short: (§1)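 K562 cells (2×10^6 cells/mL) were treated with 10 μM compound for 30 min, and aliquots were heated for 3 min over 48°C-58°C. Pooled aliquots were extracted in PBS with 0.5% NP-40 at 4°C, and the supernatant after 21,000xg for 90 min was measured by TMTpro 16plex LC-MS/MS with channel sums equalised. Reported thermal stability, relative to control samples and from duplicates, is a log2 fold change.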

[2] = compound: C=CC(=O)N1CCC[C@@H](n2nc(-c3ccc(Oc4ccccc4)cc3)c3c(N)ncnc32)C1 [ibrutinib]
In short: as §1

[3] = compound: CC(=O)c1cnc2ccc(-c3cc(Cl)c(O)c(Cl)c3)nc2c1N[C@H]1CC[C@H](CN(C)C)CC1
In short: as §1

[4] = compound: CC(C)(C)Cn1c(N)nc2ccc(-c3[nH]c(C(C)(C)C)nc3-c3ccc(F)cc3)nc21 [ralimetinib]
In short: as §1

[5] = compound: CC(C)(O)CC(=O)NCCn1ccc2ncnc(Nc3ccc(Oc4cccc(C(F)(F)F)c4)c(Cl)c3)c21
In short: as §1

[6] = compound: CC(C)C1=C2N=C(C=C(N2N=C1)NCC3=CC=CC=C3)NCCCCCCN
In short: as §1

[7] = compound: CC(C)C[C@@H](C=O)NC(=O)[C@H](CC(C)C)NC(=O)[C@H](CC(C)C)NC(=O)OCc1ccccc1
In short: as §1

[8] = compound: CC(C)N(C[C@H]1O[C@@H](n2cnc3c(N)ncnc32)[C@H](O)[C@@H]1O)[C@H]1C[C@@H](CCc2nc3cc(C(C)(C)C)ccc3[nH]2)C1 [pinometostat]
In short: as §1

[9] = compound: CC1=C(C(CC(=O)N1)C2=CC=C(C=C2)C(F)(F)F)C(=O)NC3=C(C=C4C(=C3)C=NN4)F
In short: as §1

[10] = compound: CC1=C(C2=C(C=C1)C(=O)C3=CC=CC=C3N2CCCN)C
In short: as §1

[11] = compound: CC1=C(C=C(C=C1)NC(=O)C2=CC(=CC=C2)C(C)(C)C#N)NC3=CC4=C(C=C3)N=CN(C4=O)C
In short: as §1

[12] = compound: CC1=C(C=C(C=C1)NC(=O)C2=CC(=CC=C2)N(C)C)NC(=O)C3=CC=C(C=C3)O
In short: as §1

[13] = compound: CC1=CC=C(C=C1)SC2=C3C=C(SC3=CN=C2)C(=O)N
In short: as §1

[14] = compound: CC1=NC(=CC=C1)C2=C(N=C(N2)C(C)(C)C)C3=CC4=NC=CN=C4C=C3
In short: as §1

[15] = compound: CCCCN(Cc1ccc(C(=O)NO)cc1)C(=O)Nc1ccccc1 [Nexturastat A]
In short: as §1

[16] = compound: CCCS(=O)(=O)Nc1ccc(F)c(C(=O)c2c[nH]c3ncc(-c4ccc(Cl)cc4)cc23)c1F [vemurafenib]
In short: as §1

[17] = compound: CCCS(=O)(=O)Nc1ccc(F)c(C(=O)c2c[nH]c3ncc(Cl)cc23)c1F
In short: as §1

[18] = compound: CCCc1cc(C)[nH]c(=O)c1CNC(=O)c1cc(-c2ccnc(N3CCN(C)CC3)c2)cc2c1cnn2C(C)C
In short: as §1

[19] = compound: CCN(CC)Cc1ccc2cc(COC(=O)Nc3ccc(C(=O)NO)cc3)ccc2c1 [givinostat]
In short: as §1

[20] = compound: CCN(CCCOc1ccc2c(Nc3cc(CC(=O)Nc4cccc(F)c4)[nH]n3)ncnc2c1)CCOP(=O)(O)O [barasertib]
In short: as §1

Chain of UniProt P46087 (P46087 whole entry, looked up): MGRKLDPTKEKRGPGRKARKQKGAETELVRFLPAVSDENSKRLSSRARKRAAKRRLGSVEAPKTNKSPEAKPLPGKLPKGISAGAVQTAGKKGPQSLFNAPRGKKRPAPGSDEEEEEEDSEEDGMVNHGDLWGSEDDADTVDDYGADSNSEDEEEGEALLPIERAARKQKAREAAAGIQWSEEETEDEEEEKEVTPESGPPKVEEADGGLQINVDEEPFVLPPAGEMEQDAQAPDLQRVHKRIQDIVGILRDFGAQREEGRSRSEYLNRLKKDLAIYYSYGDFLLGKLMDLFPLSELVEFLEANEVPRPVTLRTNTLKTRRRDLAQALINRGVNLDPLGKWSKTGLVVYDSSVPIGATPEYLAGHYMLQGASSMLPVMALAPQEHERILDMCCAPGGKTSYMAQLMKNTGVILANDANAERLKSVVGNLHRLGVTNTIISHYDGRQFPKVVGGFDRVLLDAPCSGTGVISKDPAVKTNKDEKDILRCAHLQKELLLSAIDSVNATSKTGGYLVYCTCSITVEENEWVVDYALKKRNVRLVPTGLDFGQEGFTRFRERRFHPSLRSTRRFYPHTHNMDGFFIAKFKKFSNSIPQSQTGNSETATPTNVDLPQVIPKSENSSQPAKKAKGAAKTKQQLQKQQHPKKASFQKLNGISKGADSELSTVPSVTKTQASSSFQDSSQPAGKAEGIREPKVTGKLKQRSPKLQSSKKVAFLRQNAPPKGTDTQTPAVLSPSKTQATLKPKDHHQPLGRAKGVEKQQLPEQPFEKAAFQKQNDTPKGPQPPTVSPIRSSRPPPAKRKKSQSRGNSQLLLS
Chain of UniProt P03905 (P03905 whole entry, looked up): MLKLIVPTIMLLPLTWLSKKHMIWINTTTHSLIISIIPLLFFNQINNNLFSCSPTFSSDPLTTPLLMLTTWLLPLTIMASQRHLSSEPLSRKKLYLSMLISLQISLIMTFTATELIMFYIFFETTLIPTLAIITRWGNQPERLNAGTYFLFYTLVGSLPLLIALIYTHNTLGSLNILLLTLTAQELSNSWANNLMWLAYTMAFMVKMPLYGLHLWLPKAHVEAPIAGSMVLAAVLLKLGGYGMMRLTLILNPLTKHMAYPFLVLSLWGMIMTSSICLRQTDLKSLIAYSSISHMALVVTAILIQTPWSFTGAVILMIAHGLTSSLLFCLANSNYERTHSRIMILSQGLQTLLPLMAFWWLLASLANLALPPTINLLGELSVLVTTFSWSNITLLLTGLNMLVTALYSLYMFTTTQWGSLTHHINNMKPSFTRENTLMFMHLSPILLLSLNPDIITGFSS
Chain of UniProt Q9BRA0 (Q9BRA0 whole entry, looked up): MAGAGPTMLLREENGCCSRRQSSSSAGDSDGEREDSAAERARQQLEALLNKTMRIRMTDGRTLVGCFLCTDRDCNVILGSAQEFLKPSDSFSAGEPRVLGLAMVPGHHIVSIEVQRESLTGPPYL
Chain of UniProt P20585 (P20585 whole entry, looked up): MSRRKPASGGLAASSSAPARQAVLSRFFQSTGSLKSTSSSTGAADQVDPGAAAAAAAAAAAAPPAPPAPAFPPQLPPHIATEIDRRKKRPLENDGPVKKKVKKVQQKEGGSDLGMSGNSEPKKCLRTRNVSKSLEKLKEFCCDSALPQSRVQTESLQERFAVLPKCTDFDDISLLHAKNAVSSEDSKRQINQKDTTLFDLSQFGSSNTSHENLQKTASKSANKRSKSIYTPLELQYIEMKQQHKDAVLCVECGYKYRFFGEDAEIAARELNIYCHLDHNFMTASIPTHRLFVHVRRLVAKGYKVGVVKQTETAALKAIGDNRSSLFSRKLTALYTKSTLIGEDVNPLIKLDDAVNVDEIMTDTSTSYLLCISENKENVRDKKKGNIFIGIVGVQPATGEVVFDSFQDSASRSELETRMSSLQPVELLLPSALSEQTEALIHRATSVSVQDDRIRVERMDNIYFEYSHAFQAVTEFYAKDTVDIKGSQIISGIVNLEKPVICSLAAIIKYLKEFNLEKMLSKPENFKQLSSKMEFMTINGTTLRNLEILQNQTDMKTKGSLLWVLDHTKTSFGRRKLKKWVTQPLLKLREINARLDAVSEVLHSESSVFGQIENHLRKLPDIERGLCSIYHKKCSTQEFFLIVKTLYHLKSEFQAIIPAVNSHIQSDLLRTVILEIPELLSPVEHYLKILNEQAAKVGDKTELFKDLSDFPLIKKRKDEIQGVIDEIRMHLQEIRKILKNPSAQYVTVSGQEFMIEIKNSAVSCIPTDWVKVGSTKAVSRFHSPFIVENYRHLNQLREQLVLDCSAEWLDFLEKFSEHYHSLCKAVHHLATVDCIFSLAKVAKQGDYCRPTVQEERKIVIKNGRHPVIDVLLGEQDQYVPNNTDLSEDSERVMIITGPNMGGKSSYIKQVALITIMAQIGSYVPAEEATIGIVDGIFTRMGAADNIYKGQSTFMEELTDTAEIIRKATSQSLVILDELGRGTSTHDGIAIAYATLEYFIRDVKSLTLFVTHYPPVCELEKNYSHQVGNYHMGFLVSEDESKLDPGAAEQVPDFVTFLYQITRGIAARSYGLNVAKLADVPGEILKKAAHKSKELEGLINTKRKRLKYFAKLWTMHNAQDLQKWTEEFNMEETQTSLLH
Chain of UniProt Q96IV0 (Q96IV0 whole entry, looked up): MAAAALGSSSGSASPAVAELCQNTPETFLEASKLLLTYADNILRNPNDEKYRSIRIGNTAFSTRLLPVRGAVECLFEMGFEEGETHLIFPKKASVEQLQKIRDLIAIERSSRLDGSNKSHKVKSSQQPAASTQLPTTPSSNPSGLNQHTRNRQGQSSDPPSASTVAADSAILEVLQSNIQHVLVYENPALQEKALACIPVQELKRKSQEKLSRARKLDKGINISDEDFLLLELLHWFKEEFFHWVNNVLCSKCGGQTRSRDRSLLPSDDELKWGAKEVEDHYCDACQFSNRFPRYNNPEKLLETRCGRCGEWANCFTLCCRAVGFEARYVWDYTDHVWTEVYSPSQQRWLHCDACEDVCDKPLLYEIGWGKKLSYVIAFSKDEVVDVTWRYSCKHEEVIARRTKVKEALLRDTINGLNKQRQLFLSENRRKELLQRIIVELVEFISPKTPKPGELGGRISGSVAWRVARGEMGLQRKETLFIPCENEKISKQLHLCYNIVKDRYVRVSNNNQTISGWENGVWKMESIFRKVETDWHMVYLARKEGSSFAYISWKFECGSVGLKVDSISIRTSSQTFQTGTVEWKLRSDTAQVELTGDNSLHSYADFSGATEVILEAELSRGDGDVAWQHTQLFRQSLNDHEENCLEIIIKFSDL
Chain of UniProt Q7Z3U7 (Q7Z3U7 whole entry, looked up): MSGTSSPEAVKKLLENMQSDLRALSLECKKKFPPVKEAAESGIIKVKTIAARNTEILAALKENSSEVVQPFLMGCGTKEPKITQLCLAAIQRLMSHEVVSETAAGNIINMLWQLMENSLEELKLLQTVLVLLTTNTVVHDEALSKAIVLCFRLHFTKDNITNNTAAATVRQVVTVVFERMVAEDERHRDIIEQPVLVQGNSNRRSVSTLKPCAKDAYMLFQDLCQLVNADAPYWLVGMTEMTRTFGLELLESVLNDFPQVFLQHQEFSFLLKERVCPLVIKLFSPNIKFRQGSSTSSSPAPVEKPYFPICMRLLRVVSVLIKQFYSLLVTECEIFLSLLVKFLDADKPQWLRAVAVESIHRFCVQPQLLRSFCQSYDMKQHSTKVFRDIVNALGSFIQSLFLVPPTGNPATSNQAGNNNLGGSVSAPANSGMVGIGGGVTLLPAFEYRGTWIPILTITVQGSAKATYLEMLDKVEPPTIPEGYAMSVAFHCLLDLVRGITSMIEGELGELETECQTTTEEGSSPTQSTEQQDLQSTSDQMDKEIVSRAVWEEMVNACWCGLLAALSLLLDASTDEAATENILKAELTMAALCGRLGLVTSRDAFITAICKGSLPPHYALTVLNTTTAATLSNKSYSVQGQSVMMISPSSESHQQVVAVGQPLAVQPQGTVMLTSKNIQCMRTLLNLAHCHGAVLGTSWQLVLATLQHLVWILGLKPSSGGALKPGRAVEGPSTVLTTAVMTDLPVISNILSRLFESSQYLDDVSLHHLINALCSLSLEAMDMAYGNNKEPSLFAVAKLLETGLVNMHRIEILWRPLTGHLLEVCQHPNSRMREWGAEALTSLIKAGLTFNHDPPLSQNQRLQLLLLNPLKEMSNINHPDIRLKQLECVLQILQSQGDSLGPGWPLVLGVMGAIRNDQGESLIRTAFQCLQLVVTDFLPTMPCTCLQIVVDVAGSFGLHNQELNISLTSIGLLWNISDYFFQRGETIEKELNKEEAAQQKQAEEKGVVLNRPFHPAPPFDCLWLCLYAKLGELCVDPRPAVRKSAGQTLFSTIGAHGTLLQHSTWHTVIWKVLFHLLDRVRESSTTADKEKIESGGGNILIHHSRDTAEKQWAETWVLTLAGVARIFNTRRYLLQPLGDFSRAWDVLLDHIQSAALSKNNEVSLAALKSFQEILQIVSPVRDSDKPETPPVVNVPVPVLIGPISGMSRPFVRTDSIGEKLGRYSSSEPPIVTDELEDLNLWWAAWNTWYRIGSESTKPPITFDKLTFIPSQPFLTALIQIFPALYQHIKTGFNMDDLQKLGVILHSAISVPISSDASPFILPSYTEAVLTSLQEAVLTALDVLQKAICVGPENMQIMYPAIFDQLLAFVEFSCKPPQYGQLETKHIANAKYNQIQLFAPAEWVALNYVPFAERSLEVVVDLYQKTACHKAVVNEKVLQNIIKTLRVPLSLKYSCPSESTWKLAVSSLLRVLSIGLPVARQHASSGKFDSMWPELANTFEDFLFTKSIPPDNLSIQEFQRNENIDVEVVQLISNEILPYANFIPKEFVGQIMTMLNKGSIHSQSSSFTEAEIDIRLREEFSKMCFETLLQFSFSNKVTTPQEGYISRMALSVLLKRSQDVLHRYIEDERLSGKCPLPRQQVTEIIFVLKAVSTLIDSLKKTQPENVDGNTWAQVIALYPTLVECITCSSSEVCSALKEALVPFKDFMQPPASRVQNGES

| Target | log2 fold change [1] | log2 fold change [2] | log2 fold change [3] | log2 fold change [4] | log2 fold change [5] | log2 fold change [6] | log2 fold change [7] | log2 fold change [8] | log2 fold change [9] | log2 fold change [10] | log2 fold change [11] | log2 fold change [12] | log2 fold change [13] | log2 fold change [14] | log2 fold change [15] | log2 fold change [16] | log2 fold change [17] | log2 fold change [18] | log2 fold change [19] | log2 fold change [20] |
| --- | --- | --- | --- | --- | --- | --- | --- | --- | --- | --- | --- | --- | --- | --- | --- | --- | --- | --- | --- | --- |
| PAK1 isoform 2 (UniProt Q13153) | 0.018 | 0.048 | 0.158 | -0.066 | -0.025 | 0 | -0.046 | -0.038 | 0.192 | 0.051 | 0.035 | -0.072 | 0.114 | 0.003 | -0.01 | 0.019 | -0.036 | -0.075 | -0.054 | -0.001 |
| NGLY1 (UniProt Q96IV0) | -0.091 | -0.052 | -0.059 | 0.018 | -0.07 | -0.071 | 0.036 | 0.088 | 0.04 | 0.123 | -0.034 | -0.039 | 0.052 | -0.016 | 0.102 | 0.009 | 0.026 | 0.016 | 0.036 | 0.024 |
| MRPS33 (UniProt Q9Y291) | -0.006 | 0.022 | -0.004 | -0.038 | -0.069 | -0.034 | 0.122 | 0.096 | 0.096 | -0.158 | 0.075 | -0.078 | -0.025 | -0.004 | 0.098 | 0.023 | 0.073 | -0.042 | 0.043 | -0.015 |
| MT-ND1 (UniProt P03886) | 0.104 | -0.009 | -0.072 | 0.071 | -0.142 | -0.142 | -0.102 | -0.092 | -0.115 | 0.119 | -0.002 | 0.028 | -0.008 | -0.034 | 0.021 | 0.168 | 0.208 | 0.019 | 0.057 | 0.127 |
| NAA38 isoform 2 (UniProt Q9BRA0) | 0.047 | -0.021 | -0.034 | 0.02 | -0.095 | -0.397 (active) | -0.001 | 0.035 | 0.051 | -0.01 | 0.018 | 0.041 | 0.018 | -0.044 | 0.052 | 0.094 | 0.042 | -0.129 | 0.066 | -0.025 |
| MOV10 (UniProt Q9HCE1) | -0.135 | 0.002 | 0.069 | 0.12 | 0.082 | 0.02 | 0.033 | 0.163 | -0.052 | -0.305 | 0.044 | 0.017 | -0.055 | -0.067 | 0.221 | -0.027 | -0.048 | 0.054 | -0.006 | -0.05 |
| MRPS2 (UniProt Q9Y399) | -0.043 | 0.109 | -0.011 | -0.02 | -0.035 | -0.03 | 0.08 | 0.002 | 0.002 | -0.079 | 0.075 | -0.049 | -0.018 | 0.029 | 0.049 | 0.126 | 0.041 | -0.084 | -0.044 | -0.031 |
| MON2 isoform 5 (UniProt Q7Z3U7) | 0.013 | -0.036 | -0.005 | 0.097 | -0.076 | -0.088 | 0.004 | 0.048 | -0.022 | 0.055 | -0.002 | -0.009 | -0.036 | 0.018 | 0 | 0.017 | 0.085 | 0.046 | 0.029 | 0.039 |
| MT-ND4 (UniProt P03905) | -0.005 | -0.092 | -0.236 | -0.06 | -0.094 | -0.124 | -0.054 | -0.135 | -0.065 | 0.056 | -0.064 | 0.067 | 0.015 | 0.048 | -0.155 | 0.004 | 0.016 | 0.014 | 0.058 | 0.156 |
| MSH3 (UniProt P20585) | -0.001 | -0.002 | 0.054 | -0.053 | 0.01 | 0.068 | 0.056 | 0.043 | 0.023 | 0.27 (active) | 0.029 | -0.033 | 0.021 | -0.101 | -0.015 | 0.019 | 0.053 | -0.013 | 0.002 | -0.001 |
| NR2C2 isoform 2 (UniProt P49116) | 0.004 | 0.022 | -0.062 | -0.064 | -0.048 | -0.004 | 0.058 | 0.014 | 0.045 | -0.215 | -0.017 | 0.029 | 0.114 | -0.034 | -0.23 (active) | -0.023 | 0.03 | 0.04 | -0.073 | 0.028 |
| MYH10 isoform 3 (UniProt P35580) | 0.024 | -0.022 | -0.011 | -0.04 | -0.069 | -0.05 | -0.001 | -0.015 | -0.019 | -0.024 | 0.009 | -0.033 | 0.019 | 0.07 | -0.05 | 0.028 | 0.05 | 0 | -0.003 | 0.038 |
| NOP2 isoform 4 (UniProt P46087) | -0.111 | -0.278 | 0.308 | 0.205 | 0.163 | 0.241 | 0.194 | 0.325 | -0.062 | -0.474 | -0.031 | -0.062 | -0.105 | -0.264 | 0.2 | -0.433 | -0.051 | 0.172 | 0.178 | -0.223 |
| NCAPD2 (UniProt Q15021) | -0.101 | -0.067 | 0.097 | 0.048 | -0.151 | -0.208 | 0.054 | 0.039 | -0.012 | -0.036 | 0.057 | -0.032 | 0.012 | -0.013 | 0.058 | 0.119 | 0.041 | 0.101 | 0.077 | 0.03 |
| NRDC isoform 2 (UniProt O43847) | 0.003 | -0.033 | -0.026 | 0.011 | -0.04 | 0.053 | 0.029 | 0.015 | 0 | 0.037 | 0.001 | -0.053 | 0.01 | 0.03 | 0 | 0.047 | 0.051 | 0.021 | 0.017 | 0.037 |
| NUDT21 (UniProt O43809) | -0.057 | 0.014 | -0.33 (active) | -0.022 | 0.077 | 0.066 | 0.034 | -0.022 | -0.005 | 0.246 (active) | 0.052 | 0.077 | -0.007 | 0.019 | 0 | 0.02 | -0.053 | -0.013 | -0.033 | -0.023 |
